In PubChem BioAssay (NCI):
About 83,000 compounds went through this panel and 20% of them were active in at least one assay; those are over-represented in the sample as a whole.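 For each line, cells grew in 96-well plates with the test compound present at a single concentration for 48 hours.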 Values without a mark were called inactive. Calls of active or inactive are those of the source. Rule for the calls: active = growth percent below 10; inactive = the rest.

Test system: HCT-15 colon
Assay: NCI-60 one-dose screen, 48 h (100 = growth as untreated, 0 = no growth, -100 = all killed)
Details: 10 µM unless noted

| SMILES | growth |
| --- | --- |
| CCCCC(=O)Nc1nc2ccc(SCCC)cc2s1 | 43.6% |
| CC(C)(C)C(=O)/C=c1/[nH]c(=O)/c(=C/c2ccccc2O)s1 | 33.8% |
| CC[C@@]1(O)C(=O)OCc2c1cc1n(c2=O)Cc2c-1nc1ccccc1c2/C=N/OC(C)(C)C | 11.2% |
| COc1ccc(OC)c(NCC(=O)n2nc(/C=C\c3ccc(O)c(OC)c3)cc2/C=C\c2ccc(O)c(OC)c2)c1 | 17.5% |
| O=C1OC(=O)C2C3CC(c4ccccc43)C12 (centres undefined) | 94.5% |
| COc1ccc2c(c1)OC(N)=C(C#N)C2c1ccc(F)cc1 (centres undefined) | 21.9% |
| S=C=NP1(N=C=S)=NP(N=C=S)(N=C=S)=NP(N=C=S)(N=C=S)=NP(N=C=S)(N=C=S)=N1 (centres undefined) | 103% |
| COc1cc(-c2nc(N)n(CC(=O)Nc3ccc(/C(C)=N\O)cc3)n2)cc(OC)c1OC | 101% |
| COc1cc2ncnc(Oc3ccc(NC(=O)Nc4ccc(CN5CCOCC5)c(C(F)(F)F)c4)c4ccccc34)c2cc1OC | 32.9% |
| COc1ccc(-c2c(C#N)cnc(N)c2-c2nc3cc(C)c(C)cc3[nH]2)cc1 | 60.3% |
| c1ccc(CNCCN(CCNCc2ccccn2)Cc2ccc3ccccc3c2)nc1 | 1.52% (active) |
| C=C1C(=O)O[C@H]2[C@H]1CC/C(C(=O)Nc1ccc(OC)c(C(N)=O)c1O)=C\CC[C@@]1(C)O[C@@H]21 | 45.8% |
| Cc1ccc2oc(=O)cc(C3C(C#N)=C(N)Oc4c3ccc3ccccc43)c2c1 (centres undefined) | 51.1% |
| COc1ccc(-c2nn(-c3ccc(NC(=O)c4cc(C(F)(F)F)cc(C(F)(F)F)c4)cc3)cc2-c2ccncc2)cc1Cl | 46% |
| Cc1cccc(NCS(=O)(=O)O)c1 | 101% |
| O=C(O)c1ccccc1C(=O)c1ccc(I)cc1 | 100% |
| CC1(C)CC(=O)C2=C(C1)OC1=C(C(=O)CC(C)(C)C1)C2c1ccc(OCc2cn(-c3ccc(F)cc3F)nn2)cc1 | 105% |
| CC(C)(CCN=C(N)Nc1ccccn1)c1ccc(C(F)(F)F)cc1 | 9.42% (active) |
| CC(=O)c1cc2c(c(O)c1C)C(=O)C(=O)c1c(O)cccc1-2 | -61.3% (active) |
| O=C(Nc1ccc(F)cc1)Nc1ccc(Cl)c([N+](=O)[O-])c1 | 11.1% |

| SMILES | growth |
| --- | --- |
| C#C[C@H](O)/C=C/CCCCCCC#C[C@H](O)CC[C@@H](O)C#CCCCCCC/C=C/[C@@H](O)C#C | 80.4% |
| O=C(Nc1ccc(-n2cc(-c3ccncc3)c(-c3ccc(O)c(Cl)c3)n2)cc1)c1ccc(Cl)c(C(F)(F)F)c1 | 7.89% (active) |
| Cc1nccc2c3ccc(OCc4cn(Cc5ccc(Br)cc5)nn4)cc3n(CCCc3ccccc3)c12 | 92.8% |
| NCC(=O)NS(=O)(=O)OC[C@H]1O[C@@H](n2cnc3c(N)ncnc32)[C@H](O)[C@@H]1O | 11.4% |
| C[C@H]1C=C(C[C@@H](O)CC#CC#CCCCCC[C@@H](O)[C@H]2CCC(=O)O2)C(=O)O1 | 110% |
| CN1CCN(C(=O)/C=C/c2ccc([N+](=O)[O-])o2)CC1 | 63.8% |
| OCc1cnccc1NC12CC3CC(CC(C3)C1)C2 | 103% |
| Nc1nccc(=S)[nH]1 | 98.7% |
| COc1cc(C(=O)N2CCN(C(=O)c3cc(OC)c(OCc4ccccc4)cc3N)CC2)c(N)cc1OCc1ccccc1 | 130% |
| C[C@@H]1CC2C3C[C@H](F)C4=CC(=O)C=C[C@]4(C)[C@@]3(F)[C@@H](O)C[C@]2(C)[C@@]1(O)C(=O)CO (some centres undefined) | 101% |
| CCCCCn1ncc(-c2c(O)c(O)cc3c(O)c(-c4c(C)cc5c(-c6cnn(CCCCC)n6)c(O)c(O)cc5c4O)c(C)cc23)n1 | 14% |
| COc1ccc(NC(=O)COCCOCCNC[C@@H]2C(=O)O[C@H]3[C@H]2CC/C(COC(=O)OC/C2=C/CC[C@@]4(C)O[C@H]4[C@H]4OC(=O)[C@@H](CN(C)C)[C@@H]4CC2)=C\CC[C@@]2(C)O[C@@H]32)c(O)c1C(N)=O | 17.1% |
| Cc1cc(C)c(O)c(C(=O)CC(Br)C(=O)O)c1 (centres undefined) | 103% |
| COc1ccc(-c2[nH]c3ccccc3c2/C=C(\C#N)S(=O)(=O)c2ccccc2)cc1 | 24.6% |
| NC(=NCCCOc1ccc(F)cc1)Nc1ccc(Cl)c(Cl)c1 | 75.6% |
| O=C(N/N=C/c1ccccc1O)c1ccccc1O | 30.1% |
| NC(=S)NNC1CCCCC1 | 99.7% |
| CCN1CCN(Cc2ccc(NC(=O)Nc3cccc(-n4ccc5c(NC(=O)c6ccccc6)nccc54)c3)cc2C(F)(F)F)CC1 | 77% |
| CN(C)c1ccc(/C=c2\s/c(=C\C(=O)C(C)(C)C)[nH]c2=O)cc1 | 95.5% |
